The supplement of paper PMC3334620
Whole data set: some 33,000 sequences, median “E-score (-0.5 to 0.5)” near -0.011, cut for the highest 2% near 0.28. This is one part of a sample in which the highest values are shown more often than they occur.

Each sequence was assayed against T1, Gcr1 (UniProt P07261) (assay: PBM E-score (8-mer binding enrichment) (E-score (-0.5 to 0.5)); higher = stronger / more preferred TF binding). Details: protein concentration: 100 nM; construct: GST-full length.
T1 sequence: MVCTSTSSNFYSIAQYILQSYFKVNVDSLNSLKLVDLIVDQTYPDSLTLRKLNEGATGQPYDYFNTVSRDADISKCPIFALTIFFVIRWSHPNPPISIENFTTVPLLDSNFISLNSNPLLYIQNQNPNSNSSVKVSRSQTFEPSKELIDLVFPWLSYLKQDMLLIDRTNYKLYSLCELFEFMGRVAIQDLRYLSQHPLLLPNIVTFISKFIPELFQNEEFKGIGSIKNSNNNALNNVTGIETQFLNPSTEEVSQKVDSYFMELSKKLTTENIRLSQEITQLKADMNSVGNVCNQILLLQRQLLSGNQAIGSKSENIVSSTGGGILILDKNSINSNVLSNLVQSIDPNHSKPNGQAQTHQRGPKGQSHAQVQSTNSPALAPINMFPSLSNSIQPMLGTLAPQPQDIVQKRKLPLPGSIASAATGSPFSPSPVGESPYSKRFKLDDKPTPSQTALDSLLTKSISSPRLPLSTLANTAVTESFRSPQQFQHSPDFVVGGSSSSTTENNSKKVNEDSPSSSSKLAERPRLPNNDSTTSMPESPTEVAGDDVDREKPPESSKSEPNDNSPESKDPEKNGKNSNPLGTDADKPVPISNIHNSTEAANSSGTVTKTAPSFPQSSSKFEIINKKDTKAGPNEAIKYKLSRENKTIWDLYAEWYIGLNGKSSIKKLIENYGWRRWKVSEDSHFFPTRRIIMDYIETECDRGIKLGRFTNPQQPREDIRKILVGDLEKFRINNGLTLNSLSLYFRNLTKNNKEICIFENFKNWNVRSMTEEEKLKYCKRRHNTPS
How it was run: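 Using PURExpress in vitro transcription/translation, GST-tagged yeast transcription factors were made in full-length or DNA-binding-domain form. These were applied at about 100-200 nM to double-stranded universal all-10-mer Agilent arrays, and bound protein was detected with fluorescent anti-GST. Scans were normalised with masliner before the Universal PBM Analysis Suite assigned E-scores to ungapped eight-base words pooled with their reverse complements.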

Sequence | PBM E-score
AGGCACCG | 0.04
ACTAACCA | 0.117
AATTAGGC | 0.327
ATACGTAA | 0.053
ACGCTTCG | -0.0461
GTAGCTAA | -0.0197
AACCATCG | -0.148
ATCGCCGG | 0.123
AGTAGCAA | 0.111
ATTAGACC | -0.13
CCTCAGAC | -0.19
AATACAAC | 0.0962
AGCGTCCG | 0.165
TGAGAAAA | 0.0932
TGTAGCAA | -0.0217
CGGAGTAC | -0.243
ATCCGCTC | 0.0142
GCGGAAAC | -0.0701
CATTTAAA | 0.287
GGAGTCCA | 0.344
AGATCAGA | -0.0273
ACTGCACA | -0.211
GACATCCC | 0.0126
ATTAGGCG | 0.309
ACAGCTTA | -0.0153

Sequence | PBM E-score
AGTTGGCG | 0.0665
ACCACTAA | 0.285
AAAAGGAT | -0.00496
CAGGAACA | -0.125
ATGCGCCC | 0.0661
ATGGGTGG | -0.0217
GTTCCTAA | 0.237
CTTCCAGC | 0.123
ACCCAAAT | 0.233
ACACGCCA | -0.163
CCCCACAC | 0.108
AGCTTCCC | 0.378
CTGTATCC | 0.207
GAACCCAA | 0.167
CTAGACCC | -0.0797
CAGCCCTC | -0.0883
GGCACCTA | 0.281
AAAAGCTA | -0.0743
ACTTGACT | -0.0523
ATTTTTCA | 0.1
AAAAGAAC | -0.0325
ACTTCGTA | 0.0106
AGGGAGCC | 0.296
AGAGCTTA | -0.119
ACGTAGCC | 0.14

Sequence | PBM E-score
CCACTAAG | 0.374
AGGCATCG | 0.0175
GCGGAACA | -0.172
AAGAAGCG | 0.0955
AGGTGCCA | 0.191
AACGTCCT | 0.043
AATGGAAT | 0.301
CGAAAGGC | 0.0349
CGACATTA | 0.306
TAGCCTCA | -0.053
AGGCGCCG | 0.354
CAGGTATA | -0.0414
CTGGAAGA | 0.0722
ACGGCGCC | 0.312
GCCAGCCA | -0.0514
TGTTCCAA | 0.112
GCGCCTGA | 0.171
GGACTGGA | -0.0243
ACTGGAAT | 0.415
GCCCTGGA | -0.0767
GACCCCCC | -0.241
GATTCCTA | 0.439
AGGAGCCT | 0.109
CACTGGAA | 0.318
CGACGCTA | 0.0406

Sequence | PBM E-score
AGACGCTA | 0.293
CATTCCAA | 0.0418
AAGCAGCG | 0.135
CCCAGAAA | 0.283
ACTGTGCT | -0.231
CAAGAGAA | 0.0254
GTAGGCCA | -0.106
CCTGCTCA | -0.0926
CGAAGCCA | 0.272
CTAACCAG | 0.0668
AATGAGTA | 0.143
GGAACCCC | 0.394
GAGCGTCC | 0.384
CGGAATTC | 0.242
GCTCCGGA | 0.121
CGGCCCTA | -0.253
AGAAAACC | -0.0435
GAGCTAGC | -0.122
ACATATCA | 0.129
TGAGCCCA | 0.0335
CGGAACCG | 0.18
AGTCTGTA | -0.152
ACCGAGTC | -0.306
CCAACCAA | 0.0612
AATTGTTA | 0.116

Sequence | PBM E-score
GCCTGTAA | 0.109
GATTAGGC | -0.0727
GCATCCTA | 0.4
CTCATCAG | 0.0338
CCCGGGTA | -0.031
AGCTTCAG | -0.19
CGGTATCA | -0.0496
GGATACCA | 0.33
GAATGCGC | 0.164
ACCGAACG | 0.0306
AGTGCGCG | -0.037
TATTGGAA | 0.288
CGTAGGGC | -0.108
CGCAGCTC | 0.09
ACCGGATG | 0.349
AAGAAGAA | 0.303
ATAGCTTC | 0.249
GCCATCCC | -0.173
CGCTTCGA | -0.0778
AAATTGGT | 0.226
ATAGGGTC | -0.162
GTTTGGGA | -0.0986
AGAGGATG | 0.315
AGTGGCAA | 0.088
CAACTTCA | -0.0643

Sequence | PBM E-score
CTGGTTCC | 0.34
CTATGCGA | -0.14
CCGTCCTA | -0.158
GCCCGCCC | 0.0747
CTATATTA | 0.307
AGAAGAAT | 0.119
AGTTATTC | 0.0537
ACTACCAC | 0.101
CCGGCATC | 0.38
CCTGGTCG | -0.127
CGTTCCCC | -0.0544
GCGGACTA | -0.12
CGACGCAC | -0.0398
GACCATCC | -0.0793
AAGAAGAT | 0.338
CGCCAATA | 0.144
TCCTATAA | 0.334
ACGGCGCA | -0.265
ACGTTCAC | -0.22
AGCGTCCC | 0.347
ATAGGTCG | 0.0752
CACGTGCC | -0.121
AAGTTCCT | 0.163
CGGAGCCA | 0.282
TCAACTAA | -0.00686

Sequence | PBM E-score
GGACACTA | 0.0929
GTTTGGAA | 0.202
GGACGCAC | 0.127
AGTCCTCG | -0.0287
ATGGTTGC | 0.274
AGCCGTGG | -0.108
CAGCTGTC | -0.0336
ACGGTTGC | -0.264
TAACTGGA | 0.225
TAGCCCCA | 0.139
AGGCCGCC | 0.292
AAGCGTCG | 0.0188
TTAACCAA | -0.0373
ATGGATGA | -0.0514
GCTACTCC | 0.0342
CATCGACG | -0.0993
AGGCGTGA | -0.191
GACACCCC | -0.0371
CTTTGAGC | -0.149
CCAAAATC | 0.136
GGGCGCGA | 0.187
ACATCTAC | -0.0726
